# Source: PubChem BioAssay
# Only some compounds are listed: those with a hit (about 12% of all), similar ones and a draw of the others.
# SARS PLP yeast: blocks SARS-CoV papain-like protease in a yeast assay; actives 0.19% (n = 330,000); S. cerevisiae expressing SARS-CoV PLpro, growth rescue; AID 485353; Potency, µM (titrated, usually from 32.9 µM), without a hit: top-dose activity, positive = growth rescue, usual class: activators; calls by dose curve; also: 0% is about no effect; nearly all actives have a fitted effect of over 55% in size
# Pf growth 96h: P. falciparum growth inhibition at 96 hour, primary screen for plastid delayed-death inhibitors; P. falciparum luciferase reporter growth, 96 h; actives 6.9% (n = 320,000); Potency, µM (series often up to 28.7 µM), for inactives: at the highest dose activity change, negative = inhibition, usual class: inhibitors; also: % is scaled to controls: 0 for no effect and ±100 for the full control effect
#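 Readout is luminescence from an integrated firefly luciferase in P. falciparum. Red cells, 2% hematocrit and 0.05% parasitemia final, were cultured with compound through two parasite generations (96 hours) at 37 C, 5% CO2.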
# AmpC no deterg: AmpC beta-lactamase inhibition without detergent; AmpC nitrocefin hydrolysis, absorbance 480 nm, 0.0001% Triton; actives 0.52% (n = 330,000); Potency, µM (top dose mostly 57.1 µM), for inactives: at the highest dose activity change, negative = inhibition, most hits filed as inhibitors; AID 485341;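 also: plate controls were no compound for no effect and no enzyme for full effect; nearly all actives have a fitted effect of over 20% in size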
# Target sequence (P00811 whole entry, looked up): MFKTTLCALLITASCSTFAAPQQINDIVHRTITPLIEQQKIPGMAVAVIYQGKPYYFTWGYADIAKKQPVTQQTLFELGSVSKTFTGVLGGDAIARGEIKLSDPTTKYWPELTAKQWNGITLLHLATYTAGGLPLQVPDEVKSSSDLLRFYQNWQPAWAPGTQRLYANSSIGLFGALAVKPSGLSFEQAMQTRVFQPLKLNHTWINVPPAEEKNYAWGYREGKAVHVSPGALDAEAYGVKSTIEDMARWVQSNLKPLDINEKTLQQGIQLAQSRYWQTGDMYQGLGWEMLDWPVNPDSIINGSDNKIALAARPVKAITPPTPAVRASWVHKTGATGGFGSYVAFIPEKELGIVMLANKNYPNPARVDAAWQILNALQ
#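 20 mM phosphate pH 7.0 + 0.01% (detergent screen) or 0.0001% Triton X-100; 5.3 nM AmpC reagent; cpd preinc 15 min RT; nitrocefin (800 uM stock) to start; A480 q20 s × 4 min; Activity was normalised to no-enzyme and no-compound control wells.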
# Sm TGR block: S. mansoni TGR enzyme inhibition; AID 485364; actives 3% (n = 360,000); Potency, µM (top dose mostly 114 µM), for the others: at the top dose activity change, negative = inhibition, most hits filed as inhibitors; purified TGR, DTNB reduction, TNB absorbance 405 nm; also: % is scaled to controls: 0 for no effect and ±100 for the full control effect; nearly all actives have a fitted effect of over 60% in size
#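 Kinetic colorimetric format: TGR-catalysed, NADPH-driven DTNB reduction monitored via TNB absorbance. Enzyme dispensed at 20 nM; compound exposure 15 min at room temperature before reaction start.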
# Pf growth 48h: inhibits P. falciparum growth in the first generation, 48 h; P. falciparum luciferase growth in erythrocytes, 48 h; Potency, µM (highest dose often 28.7 µM), for inactives: at the highest dose activity change, negative = inhibition, usual class: inhibitors; actives 5.9% (n = 310,000); AID 504832; also: % is scaled to controls: 0 for no effect and ±100 for the full control effect
#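 Parasite viability was followed by luminescence of a genomically integrated firefly luciferase. Cultures held 0.1% parasitemia at 2% hematocrit (final), incubated under 5% CO2 at 37 C.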
# AmpC inh detg: AmpC beta-lactamase inhibition with detergent present; AmpC hydrolysis of nitrocefin, absorbance 480 nm, 0.01% Triton; Potency, µM (titrated, usually from 114 µM), for inactives: at the highest dose activity change, negative = inhibition, hits mostly inhibitors; actives 0.041% (n = 370,000); AID 485294;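 also: 0% = no-compound wells and -100% = no-enzyme wells; nearly all actives have a fitted effect of over 25% in size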
#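 20 mM phosphate pH 7.0 + 0.01% (detergent screen) or 0.0001% Triton X-100; 5.3 nM AmpC reagent; cpd preinc 15 min RT; nitrocefin (800 uM stock) to start; A480 q20 s × 4 min; Activity was normalised to no-enzyme and no-compound control wells.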
# * hit, by the source's call; u = inconclusive; x = no result given; [ ] = another dose, or the depositor's remark. Unless noted, calls follow the shape of the dose curve; as a rule, active = well fitted curve in the direction sought with a large enough effect; inconclusive = small, poorly fitted or top-dose-only effect, or another doubt; inactive = no such curve, though single readings can be large; an effect the other way counts as inactive or inconclusive. Potency is read from the fitted curve at half-maximal effect.
SMILES,SARS PLP yeast,Pf growth 96h,AmpC no deterg,Sm TGR block,Pf growth 48h,AmpC inh detg
Cc1ccc(F)c([C@H]2C3C=CCC(c4ccccc4)C3C(=O)N2Cc2ccccc2)c1 (some centres undefined),-8.1%,u,-9.7%,11.4%,11.7µM*,-1.6%
Cc1ccc(C(=O)N2CCc3ccccc32)o1,-6.6%,41.4%,-21.0%,-6.2%,151.3%,-5.0%
C#CCNC(=O)C1=C[C@@H](C2CCCCC2)[C@H](CCCO)[C@@H](OCC)O1,0.6%,u,97.7%,39.8µM*,u,12.0%
COC(=O)N/N=C\c1ccc(OC/C=C/c2ccccc2)c(OC)c1,0.5%,u,-5.9%,3.1%,10.4%,4.7%
CCOC(=O)C1CCN(C(=O)Cn2cnc3sc(C)c(S(=O)(=O)N4CCC(C)CC4)c3c2=O)CC1,-1.4%,10.7%,75.9%,-2.2%,4.15µM*,-10.4%
CC1CCN(C(=O)CN2C(=O)C(C)(C)Oc3ccc(C(=O)NC(C)C)cc32)CC1,-5.3%,25.5%,-7.3%,-0.1%,21.8%,2.1%
CCCCNC(=O)C(CC)(ONc1ccccc1C(F)(F)F)c1ccccc1OC (centres undefined),-14.0%,u,-1.7%,8.6%,10.4µM*,8.7%
Cc1ccc(SCC(=O)Nc2ccc(N3CCOCC3)cc2)cc1C,5.5%,u,-7.4%,-11.4%,u,2.9%
Cc1ccn(CC(=O)N2CCCC(N3CCN(c4cccc(Cl)c4)CC3)C2)n1 (centres undefined),-4.2%,u,74.2%,-2.9%,u,-5.0%
Cc1cccc(N2CC(C(=O)Nc3ccccc3N3CCOCC3)CC2=O)c1C (centres undefined),-1.1%,x,39.5%,x,x,x
CCc1ccccc1NC(=O)c1cnc(N2CCCCC2)c2ccccc12,x,x,x,5.3%,x,5.2%
CCCc1cc(=O)[nH]c(SCC(=O)Nc2oc(C)c3c(C)n[nH]c(=O)c23)n1,8.6%,7.5%,-6.7%,-20.6%,22.7%,-15.5%
Cc1ccc(N=Nc2c(O)c3ccccc3[nH]c2=O)c(S(=O)(=O)N(C)C)c1,-0.7%,u,-22.1%,-0.4%,u,-0.5%
CCN(CC)CC(=O)N1CCCC(N2CCN(c3cccc(C(F)(F)F)c3)CC2)C1 (centres undefined),1.1%,9.28µM*,47.0%,3.2%,2.1%,u
CC(=O)c1ccc2noc(-c3ccccc3)c2c1,-2.0%,262.5%,3.2%,-1.7%,-22.5%,-2.9%
CC(=O)c1ccc(OCc2cc(C(=O)N(C)Cc3ccccn3)no2)cc1,0.0%,10.4µM*,100.5%,12.6µM*,7.4%,0.0%
NC(=O)C1CCN(c2nc(-c3ccccc3)nc3c2oc2ccccc23)CC1,8.6%,1.47µM*,-27.9%,-1.8%,30.9%,-0.1%
OCCNc1ncnc2c1c(-c1ccccc1)c(-c1ccccc1)n2Cc1ccco1,-6.1%,-15.3%,137.5%,u,x,-3.1%
COC(=O)c1ccc(-n2nnnc2SCC(=O)Nc2cc(OC)ccc2OC)cc1,-3.7%,u,-21.9%,-32.2%,26.3%,-10.5%
Nc1c(S(=O)(=O)c2cccs2)c2nc3ccccc3nc2n1Cc1cccs1,2.3%,8.28µM*,-44.7%,9.9%,u,-8.9%
C(=N\Nc1nc2ccccc2[nH]1)/c1ccc2ncccc2c1,-1.0%,u,-29.2%,10.4%,0.147µM*,5.5%
CC(C)CCn1c(=O)c2sccc2n2c(CCCC(=O)Nc3ccc(F)c(Cl)c3)nnc12,x,x,x,-4.7%,x,0.2%
CCCn1c(CCC(=O)O)ccc1-c1cccs1,3.5%,7.7%,3.9%,3.55µM*,0.6%,u
CCOC(=O)c1c(N)sc2c1CCC(CC)C2 (centres undefined),0.9%,-11.7%,-18.0%,1.3%,x,u
COc1ccc(-c2csc(NC(=O)CCNC(=O)c3ccco3)n2)cc1OC,-0.1%,u,0.0%,-0.8%,11.7µM*,-14.0%
SMILES,SARS PLP yeast,Pf growth 96h,AmpC no deterg,Sm TGR block,Pf growth 48h,AmpC inh detg
COc1ccc(-n2nc3c(c2NC(=O)CCl)CSC3)cc1,-3.1%,u,-15.3%,8.91µM*,0.738µM*,4.2%
Nc1c(C(=O)CSc2nnc(COc3ccc(Cl)cc3)o2)c(=O)[nH]c(=O)n1C1CC1,-4.2%,10.4µM*,-3.1%,-2.8%,u,5.5%
Cc1ccc(OCC(=O)N2N=C(C(F)(F)F)CC2(O)C(C)(C)C)cc1C (centres undefined),-23.2%,u,12.9%,-18.5%,x,-4.9%
CCOCC(=O)Nc1cc(C(F)(F)F)ccc1Oc1cccc(Br)c1,-11.8%,0.465µM*,-4.1%,-27.1%,u,u
COc1ccc(S(=O)(=O)N2CCC(C(=O)NCc3ccccn3)CC2)cc1C,3.8%,u,6.7%,-0.5%,0.6%,-7.4%
Cc1ccc(C(=O)NNC(=O)c2ccccc2O)cc1S(=O)(=O)N1CCCCC1,2.7%,6.5%,8.91µM*,2.6%,u,u
Cc1ccnn1CCC(=O)N1CCCC(Nc2ccc(F)c(F)c2)C1 (centres undefined),4.0%,11.7µM*,36.2%,u,0.0%,8.7%
CCOC(=O)C1=C(N)Oc2ccc3ccccc3c2C1c1ccc(O)cc1 (centres undefined),-16.4%,u,-35.1%,2.2%,-15.6%,1.1%
CC[C@H](C)Cc1cn([C@@H](CCCCN)C(=O)NCCCCCCCCCCC(=O)N2CCNCC2)nn1,-9.7%,u,104.5%,-16.1%,11.7µM*,-2.0%
CCc1cccc(NC(=O)c2ccc(NC(=O)N3CCSc4ncccc43)cc2)c1,x,x,x,2.4%,x,-1.5%
CC1CSc2n(-c3cccc(C(F)(F)F)c3)cc(-c3ccccc3)[n+]21 (centres undefined),0.1%,u,-5.5%,0.9%,1.85µM*,2.8%
O=C(O)Cc1ccc(C(=O)c2ccccc2)s1,1.4%,-11.4%,-13.8%,-12.4%,x,-0.5%
CC(C)Cn1c(=O)c2c(nc3n2CCCN3Cc2ccccc2)n(C)c1=O,0.5%,11.7µM*,68.1%,11.8%,10.4µM*,u
O=c1c(C=NCCCn2ccnc2)c(-c2ccccc2)[nH]n1-c1nc2ccccc2s1,2.7%,x,151.5%,-6.9%,10.4µM*,u
